Some of the results follow. Results filed as inconclusive are left out. Activity calls are given as the source filed them. Calls follow the shape of the dose curve; as a rule, active = well fitted inhibition curve with a large enough effect; inconclusive = small, poorly fitted or top-dose-only effect; inactive = flat fitted curve, though single readings scatter.
These compounds were tested against Dual specificity tyrosine-phosphorylation-regulated kinase 1A (Homo sapiens) (UniProt Q13627) (assay: Assay for Inhibitors of Dual-Specificity Tyrosine-(Y)-Phosphorylation Regulated Kinase 1A (Kinase-Glo assay)). Conditions: recombinant DYRK1A, Kinase-Glo ATP depletion luminescence.
Description: NIH Molecular Libraries Probe Production Centers Network [MLPCN] NIH Chemical Genomics Center [NCGC] MLSCN Grant: 1R03MH084827-01 PI Name: Tom Misteli NCGC Assay Overview: The CMGC group of protein kinases which includes CDK-like kinases (Clk) and Dyks are essential kinases found in all eukaryotes. Clks have been implicated to play a role in the regulation of alternative splicing; while Dyrks, in particular over expression of Dyrk1A, has been linked to diseases as Down syndrome (DS; OMIM 190685) and Alzheimer disease (AD; OMIM 104300). Among the members of the CMGC group, the Clks and the Dyrks are very closely related therefore to determine validity and selectivity of an active compound observed in the CLK4 qHTS screen (AID:1770), a bioluminescent counter-screen against Dyrk1A was developed. In addition, potent and selective compounds against Dyrk1A were identified to further assess the role of this enzyme in DS and AD. Dyrk1A (Invitrogen, cat # PV3785) was assayed using ATP and DYRKtide (AnaSpec, cat# 62698) as substrates. Promega Kinase-Glo (cat# V6712) technology was used to detect the residual ATP following kinetic reaction. The Kinase-Glo Plus contains Ultra-Glo [5] luciferase and D-luciferin which generates a bioluminescence signal from the remaining ATP. No enzyme and harmine (Sigma, cat # 286044-1G), a compound shown to inhibit Dyrks were used as a positive control; while DMSO treatment was used as a negative control.
NCGC Assay Protocol Summary: Two uL/well of substrate solution (8uM Dyrktide, 2uM ATP, 25mM Tris-HCl pH 7.5, 10mM MgCl2 , 0.5mM EGTA, 5mM cystein, 0.01% Triton X-100 final concentration) was dispensed into 1536-well assay plates (Greiner, solid white, medium-binding plates) with Aurora Discovery BioRAPTR Flying Reagent Dispenser (FRD, Beckton-Dickenson). Compound solution (23 nL) was transferred to the assay plate using Kalypsys pin tool equipped with a 1536-pin tool. One uL/well enzyme solution (5nM Dyrk1A, 25mM Tris-HCl pH7.5, 10mM MgCl2, 0.5mM EGTA, 5mM cystein, 0.01% Triton X-100 final concentration) was then added using FRD yielding a total kinase reaction volume of 3uL/well. After 2 hours of room temperature incubation, 3uL Kinase-Glo detection reagent was added for a final assay volume of 6uL/well. The plates were spun for 30 seconds (1000 rpm) and incubated at ambient temperature for 2 minutes followed by a luminescence read using Perkin Elmer ViewLux plate reader at 3 seconds exposure time and 2x binning.

Potency, active:
Cc1nc(CNc2ncnc3ccc(-c4ccc5c(c4)OCO5)cc23)cs1 0.292 µM
Cc1nc(C)c(-c2ccc3ncnc(NCc4ncc[nH]4)c3c2)s1 5.19 µM
c1coc(CCNc2ncnc3ccc(-c4ccc5c(c4)OCO5)cc23)c1 0.164 µM
CN(Cc1cncn1C)c1ncnc2ccc(-c3ccc4c(c3)OCO4)cc12 2.6 µM

From PubChem BioAssay AID2705 (National Center for Advancing Translational Sciences (NCATS), 2010)
